Consider 28 compounds from PubChem BioAssay (NCATS).

Records with an inconclusive call do not appear. A call without a number means that no potency is given here. Unmarked numbers belong to inactive results. The source made the active and inactive calls. Calls follow the shape of the dose curve; as a rule, active = well fitted inhibition curve with a large enough effect; inconclusive = small, poorly fitted or top-dose-only effect; inactive = flat fitted curve, though single readings scatter.

A short description of this assay: Primary qHTS for inhibitors of nuclear receptor binding SET domain protein 2 (NSD2) in an isogenic RCH-ACV NSD2 p.E1099K mutant (9B) (AID 1645876). Also: nearly all actives have a fitted effect of over 70% in size. Particulars: RCH-ACV (leukaemia line) NSD2 E1099K (9B) viability, CellTiter-Glo, 72 h; series mostly up to 44.9 µM.
With `C/C=C(\C)C(=O)OC[C@H]1O[C@@H](O[C@H]2[C@@H](O[C@H]3O[C@H](COC(=O)/C(C)=C/C)[C@@H](O)[C@H](O)[C@H]3O[C@@H]3O[C@H](CO)[C@@H](O)[C@H](OC(=O)/C(C)=C/C)[C@H]3O)O[C@H](COC(=O)/C(C)=C/C)[C@@H](O)[C@@H]2O)[C@H](O)[C@@H](O)[C@@H]1O`, the activity change, negative = viability loss was -4.56% [at 9.23 µM].
Take `CC(CC12CCCN1C(=O)C1CCCN1C2=O)OC(N)=O` (stereo not drawn): the Potency result is “inactive”.
As to `CC1=CC2=C(C)C(=O)C(C)(O)C(O)C2CO1` (stereo not drawn), the Potency entry is “inactive”.
As to `COc1cc(CO)ccc1O[C@@H]1O[C@H](CO)[C@@H](O)[C@H](O)[C@H]1O`, the Potency entry is “inactive”.
On the same count and under the same terms, as for `COC1OC(O)C2(CCC3(O2)C(C)CC2OC(=O)C4(C)CCCC3(C)C24)C1O` (stereo not drawn), the entry is “inactive”.
For the compound `COc1cc(C)c(C(=O)NC2C(C)OC(OC3CCC(C)C4C3C=C(C)C3/C(C)=C\CC/C(C)=C/C5(C)C=C(C(=O)O)C(C)CC56OC(=O)/C(=C(\O)C34C)C6=O)C(O)C2(C)O)c(O)c1` (stereo not drawn), the activity change, negative = viability loss was 4.33% [at 9.23 µM].
For `CC/C=C\CC1C(CC(=O)O)CCC1OC1OC(CO)C(O)C(O)C1O` (stereo not drawn), the Potency entry was “inactive”.
`C/C(=C\CCC(C)(C)O)CCO[C@@H]1O[C@H](CO[C@@H]2O[C@@H](C)[C@H](O)[C@@H](O)[C@H]2O)[C@@H](O)[C@H](O)[C@H]1O`: the Potency entry was “inactive”.
Consider `CC(C)(O)C(O)C(=O)OCc1ccc(O[C@@H]2O[C@H](CO)[C@@H](O)[C@H](O)[C@H]2O)cc1` (stereo partly drawn), for which the Potency result is “inactive”.
For the compound `O=C1NC(=O)/C(=C/c2cccc(C(F)(F)F)c2)S1`, the Potency result was “inactive”.
Consider `Cn1nccc1-c1ccccc1Oc1ccc(S(=O)(=O)Nc2nccs2)cc1C#N`, for which the Potency entry was “inactive”.
As for `CC1=CCC[C@@H]2[C@](CCc3ccoc3)(C(=O)O)[C@H](C)CC[C@@]12C`, the Potency result is “inactive”.
Regarding `COC(=O)C1=CO[C@@H](O[C@@H]2O[C@H](CO)[C@@H](O)[C@H](O)[C@H]2O)[C@@H]2C(CO)=CC[C@H]12`, the Potency entry is “inactive”.
In the case of `CC(CC(C)O[C@@H]1O[C@H](CO)[C@@H](O)[C@H](O)[C@H]1O)OC(=O)/C=C/c1ccc(O)cc1` (stereo partly drawn), the Potency entry is “inactive”.
Regarding `CC(=O)OC1C(O)/C(C)=C\C2C(OC(=O)c3ccccc3)C(C)CC2(OC(C)=O)C(OC(C)=O)C(C)/C=C/C(C)(C)C1OC(C)=O` (stereo not drawn), the Potency result was “inactive”.
On the same count and under the same terms, the same measure for `CC1=C(CO)C2(C)CCCC(C)(C)C2C(O)C1O` (stereo not drawn): “inactive”; for `CC(C)C[C@H](NC(=O)[C@@H]1O[C@H]1C(=O)O)C(=O)NCCCCN=C(N)N`: “inactive”.
For `COC(=O)C1=CO[C@@H](O[C@@H]2O[C@H](CO)[C@@H](O)[C@H](O)[C@H]2O)[C@@H]2[C@@H](CO)[C@@H](O)C(O)[C@H]12` (stereo partly drawn), the Potency result is “inactive”.
In the case of `CC12CC34CC(O)C5C(CO)(CO)CC(=O)CC5(C)C3CC1C2C4` (stereo not drawn), the Potency result is “inactive”.
For `C=C1CCC2(C(=O)OC3OC(CO)C(O)C(O)C3O)CCC3(C)C(=CCC4C5(C)CCC(OC6OC(CO)C(OC7OC(C)C(O)C(O)C7O)C(OC7OCC(O)C(O)C7O)C6O)C(C)(C)C5CCC43C)C2C1` (stereo not drawn), the outcome was “inactive [at 9.23 µM]”.
As for `COC(=O)[C@]1(Cc2ccc(O)c(CC=C(C)C)c2)OC(=O)C(O)=C1c1ccc(O)cc1`, the Potency entry is “inactive”.
`O=C(O)c1cc(O[C@@H]2O[C@H](CO)[C@@H](O)[C@H](O)[C@H]2O)ccc1O`: the Potency result was “inactive”.
Same read-out and setting: as for `C=CC(C)(O)CC/C=C(\C)C1CC=C(C)C(=O)O1` (stereo not drawn), the entry is “inactive”.
On to `C[C@@H]1O[C@@H](O[C@H]2[C@H](O[C@H]3[C@H](O[C@H]4CC[C@@]5(C)C(CC[C@]6(C)C5CC=C5[C@@H]7CC(C)(C)C[C@@H](O)[C@]7(C)CC[C@]56C)C4(C)C)O[C@H](C(=O)O)[C@@H](O)[C@@H]3O)O[C@H](C(=O)O)[C@H](O)[C@@H]2O)[C@H](O)[C@H](O)[C@H]1O` (stereo partly drawn), for which the outcome was “inactive [at 9.23 µM]”.
Consider `COC(=O)CCC1(C)C(C(C)(C)O)C(O)CC2(C)Oc3c(C)c4c(c(OC)c3CC21)C(=O)OC4` (stereo not drawn), for which the Potency entry was “inactive”.
Same read-out and setting: as for `Cc1occc(=O)c1O[C@@H]1O[C@H](COC(=O)CC(C)(O)CC(=O)O)[C@@H](O)[C@H](O)[C@H]1O` (stereo partly drawn), the entry is “inactive”; as for `C=CCc1ccc(O[C@@H]2O[C@H](CO)[C@@H](O)[C@H](O)[C@H]2O)c(O[C@@H]2O[C@H](CO)[C@@H](O)[C@H](O)[C@H]2O)c1`, “inactive”.
Turning to `CC(=O)OCC1OC(O[C@H]2CC[C@@]3(C)C(CC[C@]4(C)C3CC=C3[C@@H]5CC(C)(C)CC[C@]5(C(=O)O)CC[C@]34C)[C@]2(C)CO)C(O)C(O)C1OC1OC(C)C(O)C(OC2OCC(O)C(O)C2O)C1O` (stereo partly drawn), the activity change, negative = viability loss is -15.5% [at 9.23 µM].
